Results: PubChem BioAssay AID1159580 (chemical genetic matrix, 2015)
Where “and” joins values, the source holds several entries; their conditions need not be identical. Identical values can stand only once. Screen size: about 5,500 compounds; about 2,000 (36%) were called active. Another 18% or so got no clear call; they are omitted. No stated cut-off is given here; in the data, active means normalized growth mostly below about 0.91 (no sharp cut-off); inconclusive means no clear call, values can overlap the other calls; inactive means mostly above about 0.92. Some of the results follow.

Assay: chemical genetic growth profiling, strain panel (AID 1159580);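 further: tested at 20 µM; growth read once vehicle control cultures reached saturation at 30 °C; 1 = growth at the plate median or of vehicle wells; lower values mean less growth of the strain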
Settings: S. cerevisiae deletion strains, growth OD

Measured: normalized growth

CN[C@H](CC(=O)O)C(=O)O
inactive: locus YAL013W, strain DEP1, active compounds read low 0.983 | locus YAL021C, strain ccr4, active compounds read low 0.988 | locus YAL026C, strain drs2, active compounds read low 1.02 | locus YAL030W, strain snc1, active compounds read low 1.01 | locus YBL061C, strain skt5, active compounds read low 1.02 | locus YBR009C, strain hhf1, active compounds read low 1.01 | locus YBR021W, strain FUR4, active compounds read low 1.02 | locus YBR023C, strain chs3, active compounds read low 1.03 | locus YBR171W, strain sec66, active compounds read low 1.01 | locus YBR229C, strain ROT2, active compounds read low 0.998 | locus YBR231C, strain swc5, active compounds read low 1.02 | locus YBR279W, strain paf1, active compounds read low 1.01 | locus YCL011C, strain gbp2, active compounds read low 1.03 | locus YCL016C, strain dcc1, active compounds read low 1.02 | locus YCL029C, strain bik1, active compounds read low 0.985 | locus YCL061C, strain MRC1, active compounds read low 1 | locus YCL069W, strain vba3, active compounds read low 1.01 | locus YCR088W, strain abp1, active compounds read low 1.02 | locus YDL005C, strain med2, active compounds read low 1.03 | locus YDL035C, strain GPR1, active compounds read low 0.989 | locus YDL040C, strain nat1, active compounds read low 1.02 | locus YDL074C, strain BRE1, active compounds read low 1.04 | locus YDL101C, strain DUN1, active compounds read low 0.995 | locus YDL134C, strain PPH21, active compounds read low 0.987 | locus YDL185W, strain tfp1, active compounds read low 0.968 | locus YDL192W, strain arf1, active compounds read low 0.967 | locus YDR001C, strain nth1, active compounds read low 1.03 | locus YDR069C, strain doa4, active compounds read low 1.02 | locus YDR101C, strain arx1, active compounds read low 1.03 | locus YDR137W, strain rgp1, active compounds read low 0.967 | locus YDR159W, strain sac3, active compounds read low 1.03 | locus YDR162C, strain NBP2, active compounds read low 0.964 | locus YDR195W, strain ref2 1.05 | locus YDR297W, strain sur2, active compounds read low 1.02 | locus YDR318W, strain mcm21, active compounds read low 0.98 | locus YDR334W, strain swr1, active compounds read low 1.01 | locus YDR335W, strain msn5, active compounds read low 1.01 | locus YDR388W, active compounds read low 0.972 | locus YDR392W, strain spt3, active compounds read low 0.969 | locus YDR502C, strain sam2, active compounds read low 0.989 | locus YEL003W, strain gim4, active compounds read low 1.01 | locus YEL037C, strain rad23, active compounds read low 1.02 | locus YEL061C, strain CIN8 (second series), active compounds read low 1.03 | locus YEL061C, strain CIN8, active compounds read low 0.994 | locus YER015W, strain faa2, active compounds read low 1.02 | locus YER016W, strain bim1, active compounds read low 1.02 | locus YER110C, active compounds read low 0.945 | locus YER111C, strain swi4, active compounds read low 1.02 | locus YER155C, strain BEM2 (second series), active compounds read low 1.06 | locus YER155C, strain BEM2, active compounds read low 1 | locus YER167W, strain BCK2, active compounds read low 0.998 | locus YFR010W, strain ubp6, active compounds read low 1.03 | locus YGL078C, strain dbp3, active compounds read low 0.975 | locus YGL086W, strain mad1, active compounds read low 1.02 | locus YGL167C, strain pmr1, active compounds read low 1.01 | locus YGL173C, strain kem1, active compounds read low 1.01 | locus YGL227W, strain vid30, active compounds read low 1.03 | locus YGL240W, strain doc1, active compounds read low 1.04 | locus YGL248W, strain PDE1, active compounds read low 0.996 | locus YGL253W, strain hxk2, active compounds read low 1.02 | locus YGR135W, strain pre9, active compounds read low 0.923 | locus YGR252W, strain gcn5, active compounds read low 0.979 | locus YHR013C, strain ard1, active compounds read low 1.04 | locus YHR027C, strain rpn1, active compounds read low 1.02 | locus YHR030C, strain SLT2, active compounds read low 0.991 and 1.03 | locus YHR079C, strain IRE1 (second series), active compounds read low 0.992 | locus YHR079C, strain IRE1, active compounds read low 1.04 | locus YHR094C, strain hxt1, active compounds read low 0.981 | locus YHR129C, strain ARP1, active compounds read low 0.995 | locus YHR142W, strain chs7, active compounds read low 1.03 | locus YHR200W, strain rpn10, active compounds read low 0.98 | locus YIL066C, strain RNR3, active compounds read low 1 | locus YIL073C, strain SPO22, active compounds read low 0.913 | locus YIL125W, strain kgd1, active compounds read low 1 | locus YIR030C, strain dcg1, active compounds read low 0.983 | locus YJL092W, strain hpr5, active compounds read low 1.01 | locus YJL095W, strain BCK1 (second series), active compounds read low 1.02 | locus YJL095W, strain BCK1, active compounds read low 1.01 and 1.06 | locus YJL115W, strain asf1, active compounds read low 1.03 | locus YJL129C, strain trk1, active compounds read low 1.09 | locus YJL134W, strain LCB3, active compounds read low 0.993 | locus YJL154C, strain vps35, active compounds read low 1.02 | locus YJL164C, strain tpk1, active compounds read low 0.998 | locus YJL166W, strain qcr8, active compounds read low 1.03 | locus YJL168C, strain set2, active compounds read low 0.98 | locus YJL187C, strain SWE1 (second series), active compounds read low 1 | locus YJL187C, strain SWE1, active compounds read low 1.01 | locus YJR043C, strain POL32, active compounds read low 1
